Structures are written as SMILES. Active and inactive are the calls of the source. How the source made its calls: active means hit-call score of the fitted dose curve at least 0.9, where 1 is the maximum; inactive means score below 0.9.

For orientation: AC50 means the midpoint of the concentration-response curve, whichever way the signal moves.

The nature of this experiment: CCTE_Shafer_MEA_acute_per_network_burst_spike_number_std: CCTE's Neural Acute Assay for Standard Deviation of Number of Spikes in a Network Burst, Shafer Lab (AID 2284020).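 Further: fitted for decrease in spike-number SD versus DMSO so actives lower it.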 The protocol:
CCTE_Shafer_MEA_acute assay is conducted using Axion Biosystems 48 well microelectrode array (MEA) plates and Maestro recording system. Each well of the MEA plate contains a grid of 16 microelectrodes embedded in the culture surface. Electrically active cells, such as neurons, can be cultured over the electrodes, and electrical activity in these cells can be recorded extracellularly. The spontaneous firing of neurons is captured from each electrode on a microsecond timescale providing both temporally and spatially precise data. […] The CCTE_Shafer_MEA_acute assay uses primary cultures of rat cortical neurons. As these cultures mature over time, neural networks develop functional activity and form cohesive networks in which electrical activity can be highly coordinated. Baseline 40-minute recordings are made on days post-plating 13 or 15, followed by a secondary 40-minute recording after chemical exposure.CCTE_Shafer_MEA_acute_per_network_burst_spike_number_std is a component of the CCTE_Shafer_MEA_acute assay. It measures the standard deviation of the number of spikes (action potential firings) in a network burst (temporally-clustered group of spikes across multiple electrodes) during a recording in a microelectrode array (MEA) using Axion Biosystems Maestro 768 channel amplifier with the AxIS adaptive spike detector. The recordings before and after chemical treatment are used to calculate a percent change in the standard deviation of the number of spikes in network bursts in each well.Data from the assay component CCTE_Shafer_MEA_acute_burst_spike_number_std was analyzed into 1 assay endpoint. This assay endpoint, CCTE_Shafer_MEA_acute_burst_spike_number_std, was analyzed in the negative analysis fitting direction relative to DMSO as the negative control and baseline of activity. Using a type of functional reporter, gain or loss-of-signal activity can be used to understand electrical activity.
Spontaneous activity in the cortical cultures was recorded using an Axion Biosystems Maestro 768 channel amplifier and Axion Integrated Studios (AxIS) v1.8 (or later) software. The amplifier recorded from all channels simultaneously (gain = 1200 x; sampling rate = 12.5 kHz/channel): raw signals were filtered with a Butterworth band-pass filter (300-5000 Hz), which filters out slower local field potentials leaving only fast potentials, i.e., "spikes", arising from extracellular currents associated with action potentials (Pine 2006; Wheeler and Nam 2011). On-line spike detection of filtered signals was conducted with the AxIS adaptive spike detector, using a threshold of 8x the root mean squared (rms) noise on each channel. Any electrodes with rms noise levels greater than 5 uV were grounded (e.g., no data were recorded). Once grounded, an electrode was grounded for the duration of the experiment. All recordings were conducted at 37 C. Wells were deemed usable if on the day of the exposure >/= 10 electrodes were active (defined as >/= 5 spikes/min). On DIV 13 or 15, a minimum of three wells from one cortical culture preparation were treated with each compound (0.03-40 uM). Prior to recording baseline activity, each mwMEA plate was placed in the Maestro at 37 C and allowed to sit for 20 min while firing rates stabilized. Baseline activity (40 min) was recorded before the addition of each compound. An additional 40 min of spontaneous activity was recorded in the presence of each compound. Changes in network parameters relative to baseline were assessed following compound treatment.
Consider `OCC(CO)(CBr)CBr`, for which the compound was classed as inactive.

Regarding `CCCCc1oc2ccccc2c1C(=O)c1cc(I)c(OCCN(CC)CC)c(I)c1`, the call was inactive.

`CCCCC=O`: the result was inactive.

On to `O=C1NS(=O)(=O)c2ccccc21`, for which the compound was called inactive.

For `N=C(N)c1ccc(OCCCCCOc2ccc(C(=N)N)cc2)cc1`, the compound was called inactive.

For `CN(C)CCOC(c1ccccc1)c1ccccc1`, the compound was classed as inactive.

For `CCC(C)c1ccccc1O` (configuration not stated), the compound was classed as inactive.

Take `Oc1ccc(Cc2ccccc2O)cc1`: the compound was classed as inactive.

Consider `CCCCCCCCCCCC`, for which the call was inactive.

Turning to `O=C(CCCN1CCC(O)(c2ccc(Cl)cc2)CC1)c1ccc(F)cc1`, the outcome was inactive.

For the compound `CC(=O)Nc1ccc(O)cc1`, the compound was called inactive.

As for `Oc1c(Cl)cc(Cl)cc1Sc1cc(Cl)cc(Cl)c1O`, the AC50 is 5 µM (active).

Source of the values: PubChem BioAssay (EPA / NIEHS).
